Source: PubChem
USP17 inh – inhibitors of human USP17 deubiquitinase | AID 1645855 | purified USP17, Ub-rhodamine cleavage fluorescence, 3 h | A8MUK1 | 47,000 compounds, 6.5% hits | inhibition, % at 50 µM
USP28 inh – human USP28 deubiquitinase inhibition; 47,000 compounds, 3% hits; AID 1645857; purified USP28, Ub-rhodamine cleavage fluorescence, 30 min; inhibition, % at 25 µM; Q96RU2
USP10 block – inhibitors of human USP10 deubiquitinase; Q14694; purified USP10, Ub-rhodamine fluorescence, 60 min; inhibition, % at 20 µM; 47,000 compounds, 1.1% hits; AID 1645856
USP8 inh – human USP8 deubiquitinase inhibition; P40818; AID 1645853; 47,000 compounds, 4.2% hits; purified USP8, Ub-rhodamine cleavage fluorescence, 30 min; inhibition, % at 20 µM
USP30 block – inhibitors of human USP30 deubiquitinase. Q70CQ3. purified USP30, Ub-rhodamine cleavage fluorescence. inhibition, % at 25 µM. 47,000 compounds, 5.3% hits. AID 1645860
Target sequence (Q70CQ3 whole entry, looked up): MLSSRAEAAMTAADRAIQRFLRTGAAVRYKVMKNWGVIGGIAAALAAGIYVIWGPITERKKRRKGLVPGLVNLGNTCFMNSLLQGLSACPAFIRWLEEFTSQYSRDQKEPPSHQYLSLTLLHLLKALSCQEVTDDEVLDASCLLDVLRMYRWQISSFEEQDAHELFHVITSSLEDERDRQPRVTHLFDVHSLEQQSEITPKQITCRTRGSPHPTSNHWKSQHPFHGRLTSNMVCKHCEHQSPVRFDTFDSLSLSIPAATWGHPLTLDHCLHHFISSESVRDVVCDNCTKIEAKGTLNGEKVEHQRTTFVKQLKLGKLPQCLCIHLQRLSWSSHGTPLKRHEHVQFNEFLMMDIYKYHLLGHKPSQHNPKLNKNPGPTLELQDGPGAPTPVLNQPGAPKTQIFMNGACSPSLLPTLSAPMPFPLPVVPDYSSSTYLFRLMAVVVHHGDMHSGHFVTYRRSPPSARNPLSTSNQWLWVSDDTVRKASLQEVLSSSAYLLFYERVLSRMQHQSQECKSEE
Active calls of the source: *; i = inactive; nt = no result shown. An excerpt weighted towards active compounds, which were near 14% of everything screened. Cut-off read from the data, not from the text of the source: active = inhibition above about 30%; inactive = the rest.

SMILES	USP17 inh	USP28 inh	USP10 block	USP8 inh	USP30 block
COc1ccc(C2CC(=O)Nc3ccc4ccccc4c32)c(OC)c1OC (centres undefined)	37*	7	3	7	68*
CC(C(=O)N1CCC(c2nc3ccccc3cc2C(N)=O)CC1)N1CCCC1 (centres undefined)	-69	-69	-7	-39	-183
N#Cc1ccc(Sc2ccccc2)c(NC(=O)c2ccc(F)cc2)c1	18	20	1	24	31*
O=S(=O)(c1ccccc1)N1CCCn2c(CN3CCCCC3)nnc2C1	-37	-13	-1	-236	0
Cc1cccc(C(=O)Nc2cc3c4c(c2)CC(=O)N4CCC3)c1	-5	37*	-2	39*	-22
CC(C)C[C@H](NC(=O)N1CCn2c1nc1ccccc12)C(=O)NCCc1ccccc1	-14	-12	0	-5	-5
Cc1nc2ccccn2c1CC(=O)Nc1cccc(C2CCc3nncn3C2)c1 (centres undefined)	0	11	0	36*	12
c1ccc(-c2nc(-c3cn[nH]c3-c3ccccc3)[nH]c2-c2ccccc2)cc1	-5	12	8	-10	-17
COc1cc(NC(=O)Cn2c(=O)n(-c3ccc(CC(=O)NC4CCCC4)cc3)c(=O)c3ccccc32)cc(OC)c1	41*	44*	24	63*	21
Cc1cc(C(=O)NCCn2ncc3c(N4CCCCC4)ncnc32)no1	8	18	0	19	15
Cn1c(=O)c2cc(C(=O)Nc3ccc(Cl)c4cccnc34)cnc2n(C)c1=O	-16	-18	-3	-41	-58
Oc1cc(OCCN2CCOCC2)ccc1-c1[nH]ncc1-c1ccc(Cl)cc1	24	-11	2	84*	-4
O=C(CSc1nnc(Cn2cnc3ccccc32)o1)Nc1ccc([N+](=O)[O-])cc1	63*	12	-1	-70	25
O=C(O)c1ccc(NC(=O)[C@H](Cc2ccc(O)cc2)NC(=O)c2ccccc2)cc1	0	nt	-1	-2	nt
Cc1ccc2[nH]c(=O)c(CN(Cc3cccnc3)S(=O)(=O)c3ccccc3)cc2c1	-7	-4	0	0	10
CCOC(=O)CNC(=O)c1cc2c(=O)n3ccccc3nc2s1	-9	-5	-4	-5	-35
COc1ccccc1NC(=O)CC1COc2ccccc2NC1=O (centres undefined)	-10	-10	-3	-10	-12
N#Cc1ccc(NC(=O)Nc2cccn(Cc3ccccc3Br)c2=O)cc1	81*	63*	51*	90*	30*
CCOC(=O)c1cc2c(ccn2C)n1CC(=O)N(Cc1ccc(OC)cc1)c1ccc(F)cc1	6	-21	-10	17	-200
Cc1ccc(C)c(NC(=O)CCc2c(C)nn(-c3cc(N(C)C)ncn3)c2C)c1	17	0	4	-32	31*
Cc1cc(N2CCc3ccccc32)n2nc(-c3ccco3)nc2n1	0	-10	-3	-19	-10
O=C1CC(c2noc(-c3ccccn3)n2)CN1c1cccc(F)c1 (centres undefined)	16	16	-1	10	32*
COc1ccc(NC(=O)C2CCN(C3=NS(=O)(=O)c4ccccc43)CC2)cc1	43*	17	4	3	41*
CSc1ccccc1NC(=O)c1ccc(-n2cccn2)nn1	62*	13	4	5	41*
Cc1cccc(N2CCn3c2nc2c3c(=O)n(CCN3CCOCC3)c(=O)n2C)c1	5	12	2	2	38*
SMILES	USP17 inh	USP28 inh	USP10 block	USP8 inh	USP30 block
COc1ccccc1C(=O)NCC(c1ccsc1)N1CCCC1 (centres undefined)	11	5	-3	14	-33
O=C(Cn1ccnc1-c1ccnc(N2CCCC2)c1)NC1CCCCC1	0	-3	-1	2	-19
CN1CC(=O)N(C2CCCNC2)Cc2c(NC3CCCCCC3)ncnc21 (centres undefined)	-47	4	-6	-104	-26
COc1ccc(Nc2nc3c(S(=O)(=O)c4ccc(C)cc4)nnn3c3ccsc23)c(OC)c1	28	16	38*	21	67*
Cc1ccc(C)c(NC(=O)CCc2nc(CSc3nc4ccccc4o3)no2)c1	15	20	2	-4	52*
CCOc1ccccc1NC(=O)Cn1c(=O)n(CCCC(=O)NC2CCN(Cc3ccccc3)CC2)c(=O)c2ccccc21	0	5	2	-38	11
CC(C)(C)c1cc(CCC(=O)Nc2c3c(nc4c2CCC4)CCCC3)cc(C(C)(C)C)c1O	0	34*	-8	8	77*
C[C@H]1OC(=O)c2c(O)cccc2[C@H]1O	0	4	0	0	-20
NS(=O)(=O)c1cccc(NCc2nc3scc(-c4ccccc4)c3c(=O)[nH]2)c1	43*	48*	0	6	32*
COc1cc(-c2ccccc2)c(O)c(O)c1-c1ccccc1	99*	96*	67*	73*	91*
Cc1ccc(COC(=O)C23CCC(=O)N2c2ccccc2S3)cc1 (centres undefined)	16	10	8	0	6
COc1ccc(OC)c(NC(=O)c2cc(-c3ccc(C)c(C)c3O)n[nH]2)c1	26	18	4	9	3
Cn1c(SCC(=O)NC2CCCC2)nnc1-c1nc(-c2ccccc2)no1	16	6	0	9	24
O=c1c2oc3ccccc3c2ncn1CCCn1ccnc1	-13	3	-1	16	17
CCc1ccc(N2CC(c3nnc(NC(=O)Cc4ccc(C)cc4)s3)CC2=O)cc1 (centres undefined)	50*	17	11	-70	33*
CC(=O)Nc1ccc(-c2nc(Cn3nc(C)cc3C)c(C)o2)cc1	-16	-15	-1	-5	-22
Cc1noc(-c2cc(=O)n(CC(=O)Nc3cc(F)cc(F)c3)c3ccccc23)n1	-13	-16	0	-7	-1
Cc1sc2ccn(C)c(=O)c2c1C(=O)NC1CCCC1	62*	28	13	94*	3
COc1cc2ncc(S(=O)(=O)c3ccc(C)cc3)c(Nc3ccc(F)cc3)c2cc1OC	-31	47*	7	-185	-6
O=C(CNC(c1ccccc1)c1ccccc1)NCc1ccc2c(c1)OCO2	5	0	3	1	-12
COc1ccc(Sc2nnc(C)c3nnn(Cc4ccc(F)cc4)c23)cc1	32*	17	8	-107	28
O=C(Nc1nc2ccc(F)cc2s1)c1ccc2ccccc2n1	-11	-29	-7	11	-165
Cc1ccc(CNS(=O)(=O)c2cc3[nH]c4c(c3cc2C)C(=O)CCC4)cc1	-22	44*	0	8	-29
COc1ccc(NC(=O)CS(=O)(=O)c2[nH]c(-c3ccc(F)cc3)nc2-c2ccccc2)cc1Cl	27	14	7	-4	-8
CCc1ccc(NC(=O)C(C)OC(=O)/C=C/c2ccc(S(=O)(=O)Nc3cccc(S(N)(=O)=O)c3)cc2)cc1 (centres undefined)	33*	27	33*	18	15
COc1ccc(-c2nccn3cc(C(=O)NCc4nc5ccccc5n4C)nc23)cc1	-8	-41	-9	36*	-254
CCc1noc(C)c1C(=O)OC(C)C(=O)c1[nH]c(C)c(C(=O)OC)c1C (centres undefined)	21	14	-1	7	0
